3T3 cytotox: NIH 3T3 cell cytotoxicity; hit rate 4.3% among 94,000; Potency, µM (doses to about 96.7 µM), inactives show top-dose activity change, negative = cytotoxicity, hits mostly inhibitors; NIH 3T3 viability, CellTiter-Glo ATP luminescence, 48-72 h; AID 1345082; further: nearly all actives have a fitted effect of over 55% in size
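Cytotoxicity is measured as loss of cellular ATP: NIH 3T3 cells (400/well) are exposed to compound for 48 or 72 hr at 37 °C, then CellTiter-Glo luminescence is imaged after 10 min at room temperature.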
GPT2 inhibitor: blocks human glutamate pyruvate transaminase 2 | Q8TD30 | Recombinant GPT2, coupled pyruvate oxidase/HRP Amplex Red fluorescence | Potency, µM (series often up to 57.7 µM), for inactives: at the highest dose activity change, negative = inhibition, hits mostly inhibitors | hit rate 0.25% among 100,000; further: nearly all actives have a fitted effect of over 60% in size
Target sequence (Q8TD30 whole entry, looked up): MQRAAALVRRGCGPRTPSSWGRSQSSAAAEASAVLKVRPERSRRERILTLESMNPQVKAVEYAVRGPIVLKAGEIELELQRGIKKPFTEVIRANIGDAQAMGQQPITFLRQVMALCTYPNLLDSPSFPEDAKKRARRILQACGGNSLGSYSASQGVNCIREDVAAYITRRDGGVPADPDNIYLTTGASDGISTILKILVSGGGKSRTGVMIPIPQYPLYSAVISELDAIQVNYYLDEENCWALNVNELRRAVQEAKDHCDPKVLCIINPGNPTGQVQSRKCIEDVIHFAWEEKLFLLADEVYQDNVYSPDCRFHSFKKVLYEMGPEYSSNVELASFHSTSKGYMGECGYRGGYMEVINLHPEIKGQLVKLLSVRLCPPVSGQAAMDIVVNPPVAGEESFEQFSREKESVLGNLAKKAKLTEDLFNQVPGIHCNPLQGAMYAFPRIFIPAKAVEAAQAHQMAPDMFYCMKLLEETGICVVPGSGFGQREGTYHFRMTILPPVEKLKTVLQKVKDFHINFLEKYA
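GPT2 10ng/uL, a-KG 250uM, L-Ala 2mM, HEPES pH7.5 + 0.0001% Tween; 30 min RT. Then Amplex mix (PO/HRP/ThPP), 30 min RT dark, fluorescence. AOA 50uM used as positive control.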
NPR1 antag: human Npr1 receptor antagonism; P16066; HEK293 hNpr1 GloSensor cGMP, ANP-stimulated luminescence; Potency, µM (top dose mostly 46.3 µM), for inactives: at the top dose activity change, negative = inhibition, usual class: inhibitors; hit rate 1.6% among 76,000; AID 1347048; calls by dose curve; further: nearly all actives have a fitted effect of over 60% in size
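HEK293 cells stably expressing human Npr1 and cGMP GloSensor pGS-40F, loaded 2 h with 2% GloSensor reagent, given compound 30 min at room temperature. Luminescence read before and 20 min after 0.1 nM hNppA.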
HEK293 tox: kills HEK 293 cells; HEK 293 viability, ATP luminescence (CellTiter-Glo), 48-72 h; Potency, µM (titrated, usually from 115 µM), for inactives: at the top dose activity change, negative = cytotoxicity, actives largely listed as inhibitors; hit rate 6.6% among 94,000; further: nearly all actives have a fitted effect of over 60% in size
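ATP-coupled CellTiter-Glo luminescence served as viability read-out, recorded 10 min after reagent addition at room temperature. HEK 293 cells, 250 cells/well, had been incubated with pintool-transferred compound for 48 or 72 hr at 37 degree Celsius.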
FLuc inh: blocks purified firefly luciferase enzyme activity | hit rate 2.5% among 76,000 | purified P. pyralis luciferase, luminescence, biochemical | P08659 | Potency, µM (series often up to 115 µM), actives largely listed as inhibitors | AID 1347043; further: nearly all actives have a fitted effect of over 65% in size
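Luminescence read by CCD imaging after purified firefly luciferase (10nM final) was added to substrate buffer holding 10uM D-luciferin and 10uM ATP, pH 7.5, pre-dosed with compound.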
An asterisk follows results filed as active; i = inactive; ? = inconclusive; / = not tested or not shown; ! = not active in a repeat; [ ] = remark or other dose. The list is not random: actives were taken first. Their share in the collection is about 10%. Unless noted, the call rests on the fitted dose curve; in most records, active means well fitted curve in the direction sought with a large enough effect; inconclusive means small, poorly fitted or top-dose-only effect, or another doubt; inactive means no such curve, though single readings can be large; an effect the other way counts as inactive or inconclusive. On the % scale 0 is the no-effect control and ±100 the full control effect; potency means the concentration at half of the fitted maximal effect.

SMILES	3T3 cytotox	GPT2 inhibitor	NPR1 antag	HEK293 tox	FLuc inh
CC(=O)Nc1ccc(NC(=O)c2cc3n(n2)CC(c2ccc(Cl)cc2)OC3)cc1 (stereo not drawn)	-26%	i	-17%	?	i
COC(=O)CNC(=O)C1CCCN1C(=O)c1cccc(-c2cccc(OC)c2)c1 (stereo not drawn)	?	4%	/	45µM*	/
O=C(NCCCN1CCCC1=O)c1ccccc1C1CCNC1 (stereo not drawn)	-6%	2%	-1%	0%	i
CC1=C[C@@H](CNS(=O)(=O)c2cccs2)[C@H](C(C)C)C[C@H]1CC(=O)NCCN1CCOCC1	25µM*	-3%	2%	-22%	i
O=C(Nc1cccc(-c2ccc(N3CCOCC3)nn2)c1)Nc1ccccc1Cl	?	1%	?	?	1.6µM*
Cc1ccc2c(n1)N(C)[C@H](CO)CCN(Cc1ccc(Cl)cc1)C2	?	?	-2%[70.6 µM]	71µM*	i
CCn1nc(C)c(-c2cc(C(=O)N3CCC(CCOc4ccccc4)C3)no2)c1C (stereo not drawn)	?	i	?	25µM*	i
Clc1ccc2nc(N3CCC(NC4CCSC4)CC3)sc2c1 (stereo not drawn)	-32%	?	11µM*	?	35µM*
CSc1ccc(-c2cccc(C(=O)NCCN[S+](=O)([O-])c3ccc(C)cc3)c2)cc1	?	i	/	40µM*	/
O=C(NC1CC1)c1cn2cc(-c3ccccc3)sc2n1	?	i	/	?	/
O=C1Nc2ccccc2CC12CCN2[S+](=O)([O-])c1ccccc1 (stereo not drawn)	-6%[138 µM]	i	11%[70.6 µM]	i	i
Cc1ccc(-c2ccnc(N(C)CC3CC(=O)N(C(C)(C)C)C3)n2)c(C)n1 (stereo not drawn)	?	-19%	-27%	79µM*	i
COc1cccc(CN2CC[C@H](c3nc4ccccc4s3)C2)c1	?	i	-30%[70.6 µM]	100µM*	25µM*
O=C(NC1CCCCCC1)c1nc2cccnc2n(C2CC2)c1=O	-15%[138 µM]	0%[88.5 µM]	/	3%[172 µM]	/
Cc1cccc(NC(=O)N2CCC(c3cc(-c4cccc(C)c4)n[nH]3)CC2)c1	?	?	-15%	?	i
CN(C)C(=O)c1ccc(OC2CCN(C(=O)c3ccc(Cl)cc3)CC2)nc1	40µM*	i	-17%	?	i
CNC(=O)N1CCC(C2CCN(Cc3ccc(F)c(OC)c3)C2)CC1 (stereo not drawn)	i	-6%	2%	3%	i
CS(=O)(=O)N1CCC(Cc2ccc(C(=O)NCCN3CCOCC3)cc2)CC1	4%	-4%	-1%	i	i
CC1(C(=O)NC2CCOCC2)CN(Cc2ccccc2)Cc2ccc(Nc3ccccc3)nc21 (stereo not drawn)	32µM*	-17%	-13%	?	i
CC(=O)N1CCN(C(=O)C2CCN(c3nccc(Nc4ccccc4Cl)n3)CC2)CC1	?	i	/	?	/
Cc1ccc(S(=O)(=O)N2CCC(OC3CCN(Cc4ccccc4)CC3)CC2)c(C)c1	32µM*	i	-16%	?	i
CN1C(=O)[C@@H]2C[C@@H](CN2C(=O)c2ccc3c(c2)OCO3)Oc2ccccc21	-4%[138 µM]	-11%[88.5 µM]	0%[70.6 µM]	1%[172 µM]	i
CC1(C)C=Cc2c(ccc3c2[N+]([O-])=C2C3(O)CC34NC(=O)C5(CCCN5C3=O)CC4C2(C)C)O1 (stereo not drawn)	/	i	/	/	/
N#Cc1cccc(-c2c(C(=O)NCc3cccc(C(F)(F)F)c3)nc3sccn23)c1	?	1%	/	35µM*	/
COc1cccc(C(=O)NC2CCN(Cc3cccc(-c4ccc(F)cc4F)c3)CC2)c1	35µM*!	/	/	32µM*!	/
SMILES	3T3 cytotox	GPT2 inhibitor	NPR1 antag	HEK293 tox	FLuc inh
COc1ccc(Cn2ccn3nc4c(c3c2=O)CCCC4)cc1F	?	i	2%	40µM*	i
Cc1noc(C)c1COc1ccc(C(=O)N[C@@H]2CN(C(=O)Nc3cccc(C(F)(F)F)c3)CCC[C@H]2O)cc1	?	-26%	-5%	?	i
NC1(C(=O)N2CCCC(CCc3cccc(C(F)(F)F)c3)C2)CC1 (stereo not drawn)	?	-10%	-15%	?	i
CN(Cc1ccc(F)cc1)c1ccc2ncc(Nc3ccc4c(c3)OCCO4)n2n1	?	i	-19%[70.6 µM]	40µM*	i
CC[C@H]1CN(C(C)=O)CC[C@H]1CC(=O)Nc1ccccc1	i	?	-1%[70.6 µM]	i	i
Cc1nnc(-c2cc(-c3cccnc3)ccn2)n1CCN1CCOCC1	?	3%[88.5 µM]	3%[70.6 µM]	5%[172 µM]	i
COc1cccc(-c2cc(C3CCN(C(=O)Nc4cccc(SC)c4)CC3)[nH]n2)c1	45µM*	-9%	1%	?	i
O=C(C1CCN([S+](=O)([O-])c2ccccc2)CC1)N1CCC(c2nc3ncccc3[nH]2)CC1	-14%	0%	/	2%	/
Cc1ccc(C(=O)N[C@@H]2CN(Cc3ccncc3)C[C@H]2CN(C)C)cc1C	-26%	2%	3%	25µM*	i
Cc1ccc(-c2noc([C@@H]3CCCN3C(=O)c3cnccn3)n2)cc1	-22%	2%	-9%	-6%	i
c1ccc(-c2noc(-c3nc(-c4ccccn4)no3)n2)cc1	-25%	i	0%	-6%	i
CN1CCc2c([nH]c3ccccc23)C12CCN(C(=O)c1ccsc1)CC2	?	i	-5%	40µM*	i
CC(=O)NC1(C)CCN(Cc2ccc(-c3ccc(N4CCOCC4)cc3)cc2)C1 (stereo not drawn)	?	1%[88.5 µM]	-14%[70.6 µM]	?	?
CCN1c2cc(C(=O)Nc3ccc(F)c(C)c3)ccc2C(=O)N2CCCCCC21 (stereo not drawn)	?	3%	-18%	40µM*	i
Cc1ccc(-c2noc([C@@H]3C[C@H](NS(=O)(=O)c4ccc(F)cc4)CN3C)n2)cc1	?	?	-22%[70.6 µM]	?	45µM*
O=C(Cc1ccccc1Cl)N1CCC(Cc2nc(-c3ccccc3)no2)CC1	?	?	?	?	i
CCOc1ccc(C(=O)NC2CCN(c3cc(-c4ccc(OC)cc4)[nH]n3)CC2)cc1OCC	0%	-6%	-14%	?	i
COc1ccc(F)cc1-c1ccc(CN2CCC(NC(=O)Nc3ccc(Cl)cc3)C2)cc1 (stereo not drawn)	11µM*	/	/	13µM*	/
Cc1noc(C)c1[S+](=O)([O-])N1CCCC2(CC(c3cccc(C(F)(F)F)c3)=NO2)C1 (stereo not drawn)	-13%	-8%	-15%	35µM*	i
COc1ccc(CN2CC(C)(NC(C)=O)C2)c2ccccc12	-17%[138 µM]	2%[88.5 µM]	-7%[70.6 µM]	?	i
OCC1CCN(c2ccc(-c3nc(CCCc4ccccc4)no3)cn2)CC1	?	?	13µM*	?	?
